PubChem BioAssay
Active and inactive are the calls of the source.

What was measured:
[1] = system: Plasmodium falciparum Sir2 (PF13_0152, Sir2A); assay: Plasmodium falciparum Sir2A binding compounds – biochemical, small-molecule microarray, 635 nm fluorescence, primary screen (AID 1098); settings: fluorescence 635 nm, higher = more signal;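 further: score merges spot fluorescence intensity with its signal-to-noise ratio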
[2] = probe aDKK1 binding to arrayed compounds – biochemical, biotinylated probe, 635/667 nm fluorescence, primary screen (AID 1099); settings: small-molecule microarray, higher = more signal;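 further: score merges 667nm spot fluorescence with signal to noise across triplicate slides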
[3] = probe aCHRDL2 binding to arrayed compounds – biochemical, biotinylated probe, 635/667 nm fluorescence, primary screen (AID 1100); settings: small-molecule microarray, higher = more signal
[4] = change in splice reporter luminescence, either direction, cell-based, HEK293, spliceosome inhibition project, primary screen (AID 1101); settings: HEK293 splicing luciferase reporter, 24 h, higher = more signal, called active from +8 up or from −8 down;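 further: HEK293 cells carrying a splicing-competent luciferase reporter gene; test concentration not given here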
[5] = target: Fibroblast growth factor 10 (Homo sapiens) (UniProt O15520); assay: compounds binding fibroblast growth factor 10 – biochemical, small-molecule microarray, 635 nm fluorescence, primary screen (AID 1102); settings: FGF10 binding, fluorescence 635 nm, higher = more signal
[6] = system: glycogen synthase kinase-3 (GSK3A per assay name; protocol says GSK3B); assay: compounds binding glycogen synthase kinase-3 – biochemical, small-molecule microarray, 635 nm fluorescence, GSK3A, primary screen (AID 1103); settings: fluorescence 635 nm, higher = more signal; further: the record names both GSK3A and GSK3B
[7] = target: Epidermal growth factor receptor (Homo sapiens) (UniProt P00533); assay: compounds binding epidermal growth factor receptor – biochemical, small-molecule microarray, 635 nm fluorescence, primary screen (AID 1104); settings: EGFR binding, higher = more signal;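 further: score merges 667 nm emission intensity with spot signal to noise over triplicate slides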
[8] = target: Follistatin-related protein 3 (Homo sapiens) (UniProt O95633); assay: compounds binding follistatin-related protein 3 – biochemical, small-molecule microarray, 635 nm fluorescence, primary screen (AID 1105); settings: FSTL3 binding, higher = more signal;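 further: score merges emission near 667 nm and signal to noise per printed spot across three slides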
[9] = target: Dickkopf-related protein 1 (Homo sapiens) (UniProt O94907); assay: small molecules binding DKK1 protein – biochemical, small-molecule microarray, 635 nm fluorescence scan, primary screen (AID 1106); settings: higher = more signal;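 further: score merges emission near 667 nm with signal to noise over three replicate slides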
[10] = system: Inhibin beta A chain (activin A); assay: small molecules binding activin A – biochemical, small-molecule microarray, 635 nm fluorescence scan, primary screen (AID 1107); settings: INHBA, higher = more signal;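 further: mouse activin A protein probed at 4.33 µg/mL on printed slides; score merges bound-protein fluorescence near 667 nm with spot signal-to-noise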
[11] = system: Human papillomavirus type 1a protein E7 (residues 44-93); assay: small molecules binding HPV E7 44-93 – biochemical, small-molecule microarray, residues 44-93, 635 nm fluorescence, primary screen (AID 1108); settings: fluorescence 635 nm, higher = more signal;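 further: E7 fragment applied at 1 µg/mL in TBST for 1 h at 4 C; score combines spot fluorescence with its signal to noise ratio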
[12] = hepatitis C replication reporter changes, two-sided – Huh7 cells, luciferase reporter, HCV replication inhibitor project, primary screen (AID 1109); settings: Huh7 HCV replicon luciferase reporter, 48 h; higher = more signal;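 further: huh7 hepatoma cells harbouring a luciferase neomycin HCV replicon reporter; luciferase luminescence as measure of HCV replicon replication; test concentration not given here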
[13] = target: Left-right determination factor 2 (Homo sapiens) (UniProt O00292); assay: small molecules binding LEFTY2 protein – biochemical, small-molecule microarray, 635 nm fluorescence scan, primary screen (AID 1110); settings: higher = more signal
[14] = target: Calmodulin-1 (Homo sapiens) (UniProt P0DP23); assay: small molecules binding calmodulin-1 with EGTA – biochemical, small-molecule microarray, Cy5-labelled CALM1, profiling panel (AID 1111); settings: Cy5-CALM1 binding fluorescence, higher = more signal;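 further: labelled calmodulin applied in Tris saline Tween buffer holding calcium plus EGTA and DTT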
[15] = target: Calmodulin-1 (Homo sapiens) (UniProt P0DP23); assay: small molecules binding Ca-loaded calmodulin-1 – biochemical, small-molecule microarray, Cy5-labelled CALM1, plus calcium, artefact control for SMM control-protein annotation, profiling panel (AID 1112); settings: Cy5-CALM1 binding fluorescence, higher = more signal;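 further: score merges spot fluorescence with signal to noise from triplicate slides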
[16] = probe aWnt5a binding to arrayed compounds – biochemical, biotinylated probe, 635/667 nm fluorescence, primary screen (AID 1113); settings: small-molecule microarray, higher = more signal;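 further: score merges 667 nm fluorescence intensity with signal-to-noise per printed feature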
[17] = probe aShh binding to arrayed compounds – biochemical, biotinylated probe, 635/667 nm fluorescence, primary screen (AID 1114); settings: small-molecule microarray, higher = more signal;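 further: probe is biotin-labelled aShh protein from a stem cell growth factor screen; measures binding of labelled protein to compounds printed on the slide; score merges feature fluorescence at 667 nm with signal-to-noise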
[18] = probe aNog binding to arrayed compounds – biochemical, biotinylated probe, 635/667 nm fluorescence, primary screen (AID 1115); settings: small-molecule microarray, higher = more signal;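 further: probe is biotinylated aNog protein used at 0.15 µg/mL for 1 h at 4 C; z-score combines 667 nm fluorescence of each spot with its signal to noise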
[19] = target: Torsin-1A-interacting protein 1 (Homo sapiens) (UniProt Q5JTV8); assay: compound microarray binding of lysate hLAP1 – cell lysate, small-molecule microarray, COS7 lysate, 635/667 nm fluorescence, primary screen (AID 1116); settings: 635 nm fluorescence, higher = more signal
[20] = target: Alpha-bungarotoxin (Bungarus multicinctus) (UniProt P60615); assay: compounds binding labelled alpha-BTX control protein – biochemical, small-molecule microarray, Alexa647 label, 635/667 nm fluorescence, artefact control for SMM control protein annotation, profiling panel (AID 1117); settings: alpha-BTX-A647 binding fluorescence, higher = more signal
Alpha-bungarotoxin (Bungarus multicinctus), sequence (P60615 whole entry, looked up): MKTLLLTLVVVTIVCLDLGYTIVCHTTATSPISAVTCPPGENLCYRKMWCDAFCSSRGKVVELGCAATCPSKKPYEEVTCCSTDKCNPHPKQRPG

Torsin-1A-interacting protein 1 (Homo sapiens), sequence (Q5JTV8 whole entry, looked up): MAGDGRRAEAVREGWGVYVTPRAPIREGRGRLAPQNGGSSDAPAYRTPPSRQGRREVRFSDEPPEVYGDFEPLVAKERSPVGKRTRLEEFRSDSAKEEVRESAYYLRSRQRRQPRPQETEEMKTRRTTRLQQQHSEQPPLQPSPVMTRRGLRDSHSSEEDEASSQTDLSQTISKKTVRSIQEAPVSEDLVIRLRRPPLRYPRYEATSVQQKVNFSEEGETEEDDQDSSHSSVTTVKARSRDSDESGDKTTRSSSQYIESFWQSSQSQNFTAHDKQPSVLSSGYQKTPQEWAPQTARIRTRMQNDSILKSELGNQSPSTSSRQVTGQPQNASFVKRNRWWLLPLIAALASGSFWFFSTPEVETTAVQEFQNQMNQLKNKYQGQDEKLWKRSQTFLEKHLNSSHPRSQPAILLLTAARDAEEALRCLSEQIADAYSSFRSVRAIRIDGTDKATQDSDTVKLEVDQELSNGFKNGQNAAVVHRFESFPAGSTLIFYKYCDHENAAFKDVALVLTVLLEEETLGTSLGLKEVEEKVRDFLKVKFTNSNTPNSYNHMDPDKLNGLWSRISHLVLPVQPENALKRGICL
Left-right determination factor 2 (Homo sapiens), sequence (O00292 whole entry, looked up): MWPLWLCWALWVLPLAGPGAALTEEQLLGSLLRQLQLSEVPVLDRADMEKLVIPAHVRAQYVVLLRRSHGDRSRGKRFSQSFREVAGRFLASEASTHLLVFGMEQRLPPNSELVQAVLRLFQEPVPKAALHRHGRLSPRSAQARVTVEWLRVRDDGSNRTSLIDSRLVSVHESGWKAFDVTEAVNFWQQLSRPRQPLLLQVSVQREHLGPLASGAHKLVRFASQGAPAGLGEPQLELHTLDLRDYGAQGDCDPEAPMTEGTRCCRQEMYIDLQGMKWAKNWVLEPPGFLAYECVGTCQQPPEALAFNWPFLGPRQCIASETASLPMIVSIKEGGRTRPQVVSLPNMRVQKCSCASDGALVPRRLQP
Follistatin-related protein 3 (Homo sapiens), sequence (O95633 whole entry, looked up): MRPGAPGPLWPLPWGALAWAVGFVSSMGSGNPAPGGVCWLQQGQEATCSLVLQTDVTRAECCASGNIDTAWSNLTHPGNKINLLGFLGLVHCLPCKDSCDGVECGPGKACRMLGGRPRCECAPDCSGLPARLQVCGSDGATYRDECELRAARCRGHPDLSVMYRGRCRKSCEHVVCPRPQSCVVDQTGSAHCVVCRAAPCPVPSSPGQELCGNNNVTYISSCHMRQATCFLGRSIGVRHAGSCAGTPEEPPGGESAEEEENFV
Epidermal growth factor receptor (Homo sapiens), sequence (P00533 whole entry, looked up): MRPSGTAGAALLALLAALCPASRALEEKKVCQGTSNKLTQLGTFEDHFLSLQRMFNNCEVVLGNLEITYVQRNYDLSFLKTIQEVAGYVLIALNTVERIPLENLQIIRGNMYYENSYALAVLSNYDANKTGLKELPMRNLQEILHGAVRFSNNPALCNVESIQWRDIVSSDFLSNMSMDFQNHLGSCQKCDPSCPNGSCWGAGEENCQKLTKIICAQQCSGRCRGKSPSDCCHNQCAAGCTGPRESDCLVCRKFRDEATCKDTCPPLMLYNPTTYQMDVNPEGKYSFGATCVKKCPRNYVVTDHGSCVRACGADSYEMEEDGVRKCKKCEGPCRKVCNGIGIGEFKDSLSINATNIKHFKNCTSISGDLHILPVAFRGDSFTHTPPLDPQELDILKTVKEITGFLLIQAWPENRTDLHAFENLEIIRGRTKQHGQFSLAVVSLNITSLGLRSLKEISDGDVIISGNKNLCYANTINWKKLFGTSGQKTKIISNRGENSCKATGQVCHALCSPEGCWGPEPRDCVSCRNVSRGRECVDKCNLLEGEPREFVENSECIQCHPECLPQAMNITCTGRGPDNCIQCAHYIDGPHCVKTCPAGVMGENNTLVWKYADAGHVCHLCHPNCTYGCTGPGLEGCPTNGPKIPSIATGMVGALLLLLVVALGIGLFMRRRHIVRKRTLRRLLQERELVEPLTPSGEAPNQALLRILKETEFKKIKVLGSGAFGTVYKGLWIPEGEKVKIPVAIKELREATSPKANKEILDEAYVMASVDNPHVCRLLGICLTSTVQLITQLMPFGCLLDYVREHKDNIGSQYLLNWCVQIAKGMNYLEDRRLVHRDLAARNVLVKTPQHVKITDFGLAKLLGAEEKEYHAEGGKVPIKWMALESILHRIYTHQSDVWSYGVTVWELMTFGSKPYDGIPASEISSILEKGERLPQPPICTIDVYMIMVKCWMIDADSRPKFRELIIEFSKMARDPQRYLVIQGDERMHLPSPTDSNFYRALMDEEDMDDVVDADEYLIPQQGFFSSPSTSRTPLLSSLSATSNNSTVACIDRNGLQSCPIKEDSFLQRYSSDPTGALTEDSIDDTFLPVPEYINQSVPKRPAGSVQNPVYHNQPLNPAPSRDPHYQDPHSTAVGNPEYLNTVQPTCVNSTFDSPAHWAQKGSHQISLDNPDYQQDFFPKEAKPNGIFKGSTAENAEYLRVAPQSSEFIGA
Dickkopf-related protein 1 (Homo sapiens), sequence (O94907 whole entry, looked up): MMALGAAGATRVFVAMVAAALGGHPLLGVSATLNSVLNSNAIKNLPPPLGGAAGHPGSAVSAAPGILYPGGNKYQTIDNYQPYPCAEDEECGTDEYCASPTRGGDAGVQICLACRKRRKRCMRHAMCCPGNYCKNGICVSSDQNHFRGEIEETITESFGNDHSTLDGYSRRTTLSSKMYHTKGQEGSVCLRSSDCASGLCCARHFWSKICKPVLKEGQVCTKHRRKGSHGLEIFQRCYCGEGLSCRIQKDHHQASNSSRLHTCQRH
Fibroblast growth factor 10 (Homo sapiens), sequence (O15520 whole entry, looked up): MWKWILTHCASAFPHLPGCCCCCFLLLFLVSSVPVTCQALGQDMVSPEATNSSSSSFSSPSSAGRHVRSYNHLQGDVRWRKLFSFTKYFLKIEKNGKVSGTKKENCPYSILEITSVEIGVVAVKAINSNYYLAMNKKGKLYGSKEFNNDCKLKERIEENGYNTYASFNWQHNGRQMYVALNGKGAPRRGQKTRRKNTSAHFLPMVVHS

Compound	composite z-score [1]	composite z-score [2]	composite z-score [3]	z-score [4]	composite z-score [5]	composite z-score [6]	composite z-score [7]	composite z-score [8]	composite z-score [9]	composite z-score [10]	composite z-score [11]	z-score [12]	composite z-score [13]	composite z-score [14]	composite z-score [15]	composite z-score [16]	composite z-score [17]	composite z-score [18]	composite z-score [19]	composite z-score [20]
COC(=O)C[C@H]1O[C@]2(C(=O)N(Cc3ccccc3)c3ccc(I)cc32)[C@@H](C)[C@@H]1[Si](C)(C)c1ccc(OC)cc1	-0.237	0.19	0.533	-0.853 (inactive)	0.0095	-1.19	-0.398	-0.192	-0.524	0.413	-1.02	0.486	-0.0651	0.267	0.286	-0.0462	0.0062	-0.208	-0.267	0.13
O=C(CS)NCCCCCCNC(=O)[C@@H]1C[C@@H]2C(=O)N[C@@H](Cc3ccccc3)C(=O)N2[C@@H]1c1ccc(O)cc1	1.6	-0.0356	0.307	-0.376 (inactive)	1.03	1.32	0.411	1.19	1.18	0.617	1.45	-0.144	0.621	2.31	-0.23	0.0179	-0.177	-0.443	1	1.7
O=C1OCC=C[C@H]2OC34C=CCN(Cc5ccccc5)C(=O)[C@H]3N(CCO)C(=O)[C@@H]4[C@@H]12 (stereo not given in full)	1.89	-0.227	0.679	-0.632 (inactive)	-1.09	-1.46	-0.435	-0.596	-0.965	0.0484	0.257	-0.877	-0.864	-0.289	0.822	-0.144	-0.134	-0.182	-0.459	-0.38
C[C@@H]1C=CCC(=O)OC[C@H]2O[C@@H](C=C[C@@H]2O)[C@H](C)C=CCC(=O)OC[C@H]2O[C@H]1C=C[C@@H]2O	0.489	-0.384	-1.67	-2.62 (inactive)	1.22	1.18	1.41	1.47	2.11	1.16	0.14	-0.541	1.53	-0.365	-2.23	0.275	0.186	0.854	0.196	-0.22
